Measured values: the supplement of paper PMC6522484
± gives the standard deviation of the averaged measurements.

Legend:
DLD1 [1] = test: cell viability (CellTiter-Glo) relative to plate median (fraction of plate median); higher = more viable cells; settings: 10 µM, treatment time 24 h
How it was run: (§1)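 Each value averages two independent replicates in which the well signal was normalised to the plate median (webcellHTS2, additive, without log transformation). The signal was firefly luciferase or CellTiterGlo luminescence, read on parallel plates with a Tecan F500. The cells were colorectal cancer lines with stable lentiviral TCF/Wnt firefly luciferase reporters in 384-well plates, dosed 24 h after seeding with kinase inhibitor library compounds at a final 10 µM for 24 h.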

HCT116 [2] = test: as above; settings: 10 µM; treatment time 24 h; reporter: TCF4/Wnt
How it was run: as §1

SW480 [3] = test: as above; settings: 10 µM; treatment time 24 h; reporter: 7TFP
How it was run: as §1

DLD1 [4] = test: TCF/Wnt firefly luciferase reporter signal relative to plate median (fraction of plate median); higher = higher Wnt reporter signal; settings: 10 µM, treatment time 24 h
How it was run: as §1

HCT116 [5] = test: as above; settings: 10 µM; treatment time 24 h; reporter: TCF4/Wnt
How it was run: as §1

SW480 [6] = test: as above; settings: 10 µM; treatment time 24 h; reporter: 7TFP
How it was run: as §1

SMILES | cell viability (DLD1 [1]; reporter: 7TFP) | cell viability (DLD1 [1]; reporter: TCF4/Wnt) | cell viability (HCT116 [2]) | cell viability (SW480 [3]) | TCF/Wnt firefly luciferase reporter signal (DLD1 [4]; reporter: 7TFP) | TCF/Wnt firefly luciferase reporter signal (DLD1 [4]; reporter: TCF4/Wnt) | TCF/Wnt firefly luciferase reporter signal (HCT116 [5]) | TCF/Wnt firefly luciferase reporter signal (SW480 [6])
CNC(=O)c1ccc(-c2cnc3ncc(Cc4ccc5ncccc5c4)n3n2)cc1F | 0.987 ± 0.089 | 0.931 ± 0.043 | 1.22 ± 0.2 | 0.8805 ± 0.0064 | 1.07 ± 0.078 | 1.14 ± 0.16 | 0.899 ± 0.02 | 0.652 ± 0.26
COc1cc(Nc2ncc(F)c(Nc3ccc4c(n3)NC(=O)C(C)(C)O4)n2)cc(OC)c1OC [R406(free base)] | 1.2 ± 0.18 | 0.99 ± 0.085 | 1.2 ± 0.05 | 0.968 ± 0.037 | 1.26 ± 0.028 | 1.16 ± 0.13 | 1.38 ± 0.37 | 1.29 ± 0.042
Cn1c(=O)c(F)c(Nc2ccc(I)cc2F)c2c(=O)n(C[C@@H](O)CO)cnc21 | 1.24 ± 0.05 | 1.2 | 0.9705 ± 0.0035 | 1.18 ± 0.035 | 1.66 ± 0.057 | 1.61 ± 0.62 | 1.31 ± 0.42 | 2.19 ± 0.11
CN(C[C@@H]1COCCO1)S(=O)(=O)Nc1ccc2ccc3ncc(-c4cnn(C)c4)cc3c(=O)c2c1 | 0.907 ± 0.053 | 0.888 ± 0.044 | 0.926 ± 0.15 | 0.9835 ± 0.0064 | 0.96 ± 0.1 | 1.07 ± 0.035 | 0.972 ± 0.39 | 1.02 ± 0.36
CC(C)(C)Cn1c(N)nc2ccc(-c3[nH]c(C(C)(C)C)nc3-c3ccc(F)cc3)nc21 | 1.07 ± 0.12 | 0.931 ± 0.089 | 0.928 ± 0.071 | 1.11 | 1.21 ± 0.05 | 0.969 ± 0.1 | 1.45 ± 0.38 | 1.36 ± 0.014
CC(C)(O)CC(=O)NCCn1ccc2ncnc(Nc3ccc(Oc4cccc(C(F)(F)F)c4)c(Cl)c3)c21 | 1.04 ± 0.16 | 1.03 ± 0.089 | 1.17 ± 0.14 | 0.959 ± 0.058 | 1.16 ± 0.15 | 1.07 ± 0.18 | 0.902 ± 0.27 | 0.879 ± 0.5
N#C/C(=C\c1ccc(O)c(O)c1)C(=O)NCc1ccccc1 | 0.874 ± 0.063 | 0.946 ± 0.031 | 1.08 ± 0.028 | 0.94 ± 0.032 | 0.656 ± 0.15 | 1.2 ± 0.13 | 1.1 ± 0.021 | 0.834 ± 0.016
Cc1cnc(Nc2ccc(N3CCN(C)CC3)cc2)nc1Nc1cccc(S(=O)(=O)NC(C)(C)C)c1 | 0.833 ± 0.04 | 0.912 ± 0.18 | 0.514 ± 0.17 | 0.702 ± 0.18 | 1.37 ± 0.2 | 2.17 ± 0.035 | 2.98 ± 0.97 | 0.613 ± 0.3
COc1cccc(-c2cc(=O)c3ccccc3o2)c1N | 1.24 ± 0.085 | 1.025 ± 0.0071 | 1.19 ± 0.071 | 1 ± 0.023 | 1.71 ± 0.2 | 1.62 ± 0.53 | 1.25 ± 1 | 1.27 ± 0.65
CCCNC(=O)Nc1ccc(Oc2ncnc3cc(OC)c(OC)cc23)cc1Cl | 1.15 ± 0.085 | 1.02 ± 0.03 | 1.15 ± 0.035 | 0.9145 ± 0.005 | 1.2 ± 0.085 | 1.11 ± 0.085 | 1.04 ± 0.042 | 0.975 ± 0.14
COc1cc2ncnc(Nc3ccc(F)c(Cl)c3)c2cc1NC(=O)/C=C/CN1CCCCC1 | 0.875 ± 0.16 | 1 ± 0.12 | 0.993 ± 0.024 | 1.16 ± 0.16 | 0.615 ± 0.035 | 0.531 ± 0.092 | 0.548 ± 0.0014 | 0.935 ± 0.071
